Assay results taken from PubChem BioAssay (Tox21).
Unmarked numbers belong to inactive results. Results filed as inconclusive are left out. Entries that show only a call come without a potency. Activity calls are given as the source filed them. Unless noted, calls come from the whole dose curve; as a rule, active = well fitted curve in the direction sought with a large enough effect in the repeat runs; inconclusive = weak or mixed curves; inactive = no such curve, though single readings can be large; an effect the other way counts as inactive or inconclusive.

What was measured:
[1] = molecular target: Thyrotropin-releasing hormone receptor (Homo sapiens) (UniProt P34981); experiment: qHTS assay to identify small molecule agonists of the thyrotropin-releasing hormone receptor (TRHR) signaling pathway (AID 1346891; calls by dose curve; note: series mostly up to about 58 µM)
Chain of Thyrotropin-releasing hormone receptor (Homo sapiens) (P34981 whole entry, looked up): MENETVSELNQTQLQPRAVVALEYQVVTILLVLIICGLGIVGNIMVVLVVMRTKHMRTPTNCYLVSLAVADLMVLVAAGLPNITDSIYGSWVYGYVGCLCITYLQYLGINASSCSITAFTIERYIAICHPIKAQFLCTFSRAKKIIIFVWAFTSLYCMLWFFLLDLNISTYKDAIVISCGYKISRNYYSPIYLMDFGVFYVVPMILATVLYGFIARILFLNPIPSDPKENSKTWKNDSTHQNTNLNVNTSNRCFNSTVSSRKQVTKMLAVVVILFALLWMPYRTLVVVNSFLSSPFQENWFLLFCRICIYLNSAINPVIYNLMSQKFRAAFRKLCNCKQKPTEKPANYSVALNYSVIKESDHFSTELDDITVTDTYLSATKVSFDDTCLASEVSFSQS
Outline: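 HEK293 cells expressing TRHR plated 18 h at 37 C/5% CO2, calcium dye-loaded 2 h at 37 C, then compound added (agonist mode); kinetic calcium fluorescence read 3 min at 1 s intervals; 15 concentrations in triplicate.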

[2] = Human pregnane X receptor (PXR) small molecule agonists, qHTS cell viability counter screen (AID 1346977); note: nearly all actives have a fitted effect of over 50% in size
Outline: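 PXR-Luc HepG2 cells (2,000/well, 5% charcoal-stripped FBS) preincubated 5 hr, then exposed to compounds 24 hr at 37 C. Viability read in the same wells by CellTiter-Fluor fluorescence, reagent added at 23 hr, 1 hr incubation.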

[3] = Caspase-3/7 induction in HepG2 cells by small molecules, qHTS assay (AID 1346978); note: nearly all actives have a fitted effect of over 15% in size
Outline: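 Wild-type HepG2 cells, 2,000/well, settled 5 hr at 37 C and 5% CO2, then compound-treated for 17 hr; caspase-3/7 activity read by luminescent Caspase-Glo 3/7 after 30 min at room temperature.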

[4] = Caspase-3/7 induction in CHO-K1 cells by small molecules, qHTS cell viability counter screen (AID 1346979); note: nearly all actives have a fitted effect of over 35% in size
Outline: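 Wild-type CHO-K1 cells (1,500/well) treated with compound after 5 h plating; after 16 h at 37C, viability read as CellTiter-Fluor fluorescence following 1 h reagent incubation, in the same wells as the caspase read.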

[5] = Caspase-3/7 induction in CHO-K1 cells by small molecules, qHTS assay (AID 1346980); note: nearly all actives have a fitted effect of over 15% in size
Outline: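 Wild-type CHO-K1 cells exposed to compounds for 17hr at 37 C, 5% CO2. Caspase-3/7 activity then measured by Caspase-Glo 3/7 luminescence after 30min at room temperature.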

[6] = Caspase-3/7 induction in HepG2 cells by small molecules, qHTS cell viability counter screen (AID 1346981); note: series mostly up to about 92 µM; nearly all actives have a fitted effect of over 30% in size
Outline: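 Cell viability is measured as a cytotoxicity counter screen alongside the Caspase-Glo 3/7 readout in identical wells. Wild-type HepG2 cells are treated with test compounds for 16 hr at 37 C before CellTiter-Fluor addition and a 1-hr incubation.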

[7] = molecular target: Nuclear receptor subfamily 1 group I member 2 (Homo sapiens) (UniProt O75469); experiment: Human pregnane X receptor (PXR) small molecule agonists, qHTS assay (AID 1346982); note: nearly all actives have a fitted effect of over 35% in size; note: potency is the fitted concentration of half-maximal effect
Chain of Nuclear receptor subfamily 1 group I member 2 (Homo sapiens) (O75469 whole entry, looked up): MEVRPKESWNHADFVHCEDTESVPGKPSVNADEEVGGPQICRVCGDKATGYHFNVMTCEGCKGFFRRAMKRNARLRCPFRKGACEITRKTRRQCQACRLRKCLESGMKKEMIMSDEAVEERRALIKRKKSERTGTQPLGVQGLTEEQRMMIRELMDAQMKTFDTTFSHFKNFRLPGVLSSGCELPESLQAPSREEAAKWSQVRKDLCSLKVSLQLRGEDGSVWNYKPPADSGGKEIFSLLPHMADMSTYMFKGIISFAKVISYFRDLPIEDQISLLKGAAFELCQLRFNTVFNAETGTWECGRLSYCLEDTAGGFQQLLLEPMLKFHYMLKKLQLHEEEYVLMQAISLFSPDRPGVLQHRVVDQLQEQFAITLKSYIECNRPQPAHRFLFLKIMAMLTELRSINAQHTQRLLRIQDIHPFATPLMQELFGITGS
Outline: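 Cells: HepG2 stably carrying PXR-Luc. Medium held 5% charcoal-stripped FBS. Compounds in DMSO added after 5 hr plating, incubated 24 hr, then luminescence quantified with ONE-Glo.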

[8] = molecular target: Cytochrome P450 2D6 (Homo sapiens) (UniProt P10635); experiment: Cytochrome P450 Family 2 Subfamily D Member 6 (CYP2D6) small molecule antagonists: luciferase reporter qHTS assay (AID 1671196); note: nearly all actives have a fitted effect of over 50% in size; note: potency is the fitted concentration of half-maximal effect
Chain of Cytochrome P450 2D6 (Homo sapiens) (P10635 whole entry, looked up): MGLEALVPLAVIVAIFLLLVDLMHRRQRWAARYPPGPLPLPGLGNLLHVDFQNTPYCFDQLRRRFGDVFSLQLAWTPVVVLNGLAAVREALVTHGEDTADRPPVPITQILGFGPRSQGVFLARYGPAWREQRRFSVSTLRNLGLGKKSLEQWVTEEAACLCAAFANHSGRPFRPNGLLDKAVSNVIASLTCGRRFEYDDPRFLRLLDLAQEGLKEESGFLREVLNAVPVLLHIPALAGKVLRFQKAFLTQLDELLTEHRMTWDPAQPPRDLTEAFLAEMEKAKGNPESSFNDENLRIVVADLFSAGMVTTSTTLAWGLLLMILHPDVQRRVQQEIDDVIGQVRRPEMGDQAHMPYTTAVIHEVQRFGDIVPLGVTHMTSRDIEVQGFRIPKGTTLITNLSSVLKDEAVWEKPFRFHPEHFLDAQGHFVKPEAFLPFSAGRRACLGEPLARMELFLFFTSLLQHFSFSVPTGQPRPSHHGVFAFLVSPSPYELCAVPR
Outline: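 Enzyme and proluciferin substrate were first combined with test chemical for 10 min at room temperature. Adding NADPH regeneration solution started a 1 h reaction, stopped with luciferin detection reagent and read by luminescence 20 min later.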

[9] = molecular target: Cytochrome P450 2C9 (Homo sapiens) (UniProt P11712); experiment: Cytochrome P450 Family 2 Subfamily C Member 9 (CYP2C9) small molecule antagonists: luciferase reporter qHTS assay (AID 1671198); note: nearly all actives have a fitted effect of over 50% in size; note: potency is the fitted concentration of half-maximal effect
Chain of Cytochrome P450 2C9 (Homo sapiens) (P11712 whole entry, looked up): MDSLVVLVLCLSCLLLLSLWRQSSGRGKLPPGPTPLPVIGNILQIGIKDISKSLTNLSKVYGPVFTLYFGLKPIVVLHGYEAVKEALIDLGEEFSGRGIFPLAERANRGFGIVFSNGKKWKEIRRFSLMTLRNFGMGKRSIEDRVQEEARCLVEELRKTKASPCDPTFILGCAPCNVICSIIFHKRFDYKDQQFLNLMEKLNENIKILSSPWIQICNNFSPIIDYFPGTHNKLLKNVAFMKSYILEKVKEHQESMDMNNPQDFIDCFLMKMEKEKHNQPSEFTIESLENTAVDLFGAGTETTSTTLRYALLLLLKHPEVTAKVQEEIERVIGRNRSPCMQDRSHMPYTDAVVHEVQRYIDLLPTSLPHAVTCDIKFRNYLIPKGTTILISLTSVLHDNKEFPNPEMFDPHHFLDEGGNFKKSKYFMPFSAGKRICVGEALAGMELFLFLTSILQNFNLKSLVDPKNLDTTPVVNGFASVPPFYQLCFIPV
Outline: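 P450-Glo proluciferin substrate with CYP2C9 enzyme; 10 min RT preincubation, then NADPH regeneration 1 h at 37C; luciferin detection reagent 20 min RT, luminescence in relative luminescence units.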

[10] = molecular target: Cytochrome P450 1A2 (Homo sapiens) (UniProt P05177); experiment: Cytochrome P450 Family 1 Subfamily A Member 2 (CYP1A2) small molecule antagonists: luciferase reporter qHTS assay (AID 1671199); note: nearly all actives have a fitted effect of over 50% in size; note: potency is the fitted concentration of half-maximal effect
Chain of Cytochrome P450 1A2 (Homo sapiens) (P05177 whole entry, looked up): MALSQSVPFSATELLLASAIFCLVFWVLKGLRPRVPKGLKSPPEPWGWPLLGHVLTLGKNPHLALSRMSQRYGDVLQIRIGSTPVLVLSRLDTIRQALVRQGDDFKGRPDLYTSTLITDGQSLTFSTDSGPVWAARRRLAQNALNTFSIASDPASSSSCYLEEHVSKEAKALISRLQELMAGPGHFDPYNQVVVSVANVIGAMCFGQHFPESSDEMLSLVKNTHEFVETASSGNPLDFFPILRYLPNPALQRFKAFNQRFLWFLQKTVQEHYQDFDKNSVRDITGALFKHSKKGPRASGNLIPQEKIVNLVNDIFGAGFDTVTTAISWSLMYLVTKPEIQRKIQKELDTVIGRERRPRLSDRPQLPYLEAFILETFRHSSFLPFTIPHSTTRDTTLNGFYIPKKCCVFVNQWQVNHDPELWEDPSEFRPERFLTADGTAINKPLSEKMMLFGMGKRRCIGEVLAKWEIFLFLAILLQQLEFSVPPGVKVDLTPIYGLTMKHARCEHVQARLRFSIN
Outline: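 Compounds were incubated with CYP1A2 and a luminogenic proluciferin substrate for 10 min at room temperature before the reaction was started with NADPH regeneration solution. After 1 h, detection reagent was added and light output, proportional to CYP activity, was recorded.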

[11] = molecular target: Voltage-gated inwardly rectifying potassium channel KCNH2 (Homo sapiens) (UniProt Q12809); experiment: Human Ether-a-go-go-Related Gene (hERG) channel small molecule antagonists: fluorescence cell-based qHTS assay (AID 1671200); note: nearly all actives have a fitted effect of over 50% in size; note: potency is the fitted concentration of half-maximal effect
Chain of Voltage-gated inwardly rectifying potassium channel KCNH2 (Homo sapiens) (Q12809 whole entry, looked up): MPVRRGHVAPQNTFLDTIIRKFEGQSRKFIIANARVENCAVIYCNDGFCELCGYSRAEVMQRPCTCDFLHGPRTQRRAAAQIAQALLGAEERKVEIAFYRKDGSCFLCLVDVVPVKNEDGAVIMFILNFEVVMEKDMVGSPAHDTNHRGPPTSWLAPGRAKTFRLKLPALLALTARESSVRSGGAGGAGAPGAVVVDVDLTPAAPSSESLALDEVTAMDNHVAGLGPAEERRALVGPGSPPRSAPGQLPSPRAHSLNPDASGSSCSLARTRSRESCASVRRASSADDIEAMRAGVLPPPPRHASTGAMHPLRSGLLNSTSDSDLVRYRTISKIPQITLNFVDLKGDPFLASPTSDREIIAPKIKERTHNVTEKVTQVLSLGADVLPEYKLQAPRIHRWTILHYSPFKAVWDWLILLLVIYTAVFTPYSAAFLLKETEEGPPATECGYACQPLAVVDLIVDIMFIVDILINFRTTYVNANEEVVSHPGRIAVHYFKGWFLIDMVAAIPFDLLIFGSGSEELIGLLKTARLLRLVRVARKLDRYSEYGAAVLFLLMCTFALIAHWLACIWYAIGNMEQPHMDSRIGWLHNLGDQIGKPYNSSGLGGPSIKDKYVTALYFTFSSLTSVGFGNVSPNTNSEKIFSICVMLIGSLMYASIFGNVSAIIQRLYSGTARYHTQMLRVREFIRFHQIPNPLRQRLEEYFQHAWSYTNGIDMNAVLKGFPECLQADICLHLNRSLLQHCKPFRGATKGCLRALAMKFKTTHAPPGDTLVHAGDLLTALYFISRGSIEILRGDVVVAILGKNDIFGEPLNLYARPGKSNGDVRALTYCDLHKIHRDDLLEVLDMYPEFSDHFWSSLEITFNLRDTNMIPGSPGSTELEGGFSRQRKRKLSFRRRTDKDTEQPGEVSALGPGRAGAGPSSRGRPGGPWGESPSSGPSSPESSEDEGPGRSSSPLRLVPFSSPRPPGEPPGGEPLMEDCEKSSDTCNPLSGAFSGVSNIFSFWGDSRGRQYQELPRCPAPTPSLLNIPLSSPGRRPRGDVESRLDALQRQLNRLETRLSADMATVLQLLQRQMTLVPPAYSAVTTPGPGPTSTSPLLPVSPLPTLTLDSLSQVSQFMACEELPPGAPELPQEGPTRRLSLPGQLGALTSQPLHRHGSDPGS
Outline: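 hERG-U2OS cells plated overnight at 37 C, loaded with FluxOR II dye 1 h at RT in dark; after 10 min, thallium stimulus added. Fluorescence (480/540 nm) read kinetically for 2 min at 1 s intervals.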

[12] = molecular target: Cytochrome P450 3A4 (Homo sapiens) (UniProt P08684); experiment: Cytochrome P450 Family 3 Subfamily A Member 4 (CYP3A4) small molecule antagonists: luciferase reporter qHTS assay (AID 1671201); note: nearly all actives have a fitted effect of over 50% in size; note: potency is the fitted concentration of half-maximal effect
Chain of Cytochrome P450 3A4 (Homo sapiens) (P08684 whole entry, looked up): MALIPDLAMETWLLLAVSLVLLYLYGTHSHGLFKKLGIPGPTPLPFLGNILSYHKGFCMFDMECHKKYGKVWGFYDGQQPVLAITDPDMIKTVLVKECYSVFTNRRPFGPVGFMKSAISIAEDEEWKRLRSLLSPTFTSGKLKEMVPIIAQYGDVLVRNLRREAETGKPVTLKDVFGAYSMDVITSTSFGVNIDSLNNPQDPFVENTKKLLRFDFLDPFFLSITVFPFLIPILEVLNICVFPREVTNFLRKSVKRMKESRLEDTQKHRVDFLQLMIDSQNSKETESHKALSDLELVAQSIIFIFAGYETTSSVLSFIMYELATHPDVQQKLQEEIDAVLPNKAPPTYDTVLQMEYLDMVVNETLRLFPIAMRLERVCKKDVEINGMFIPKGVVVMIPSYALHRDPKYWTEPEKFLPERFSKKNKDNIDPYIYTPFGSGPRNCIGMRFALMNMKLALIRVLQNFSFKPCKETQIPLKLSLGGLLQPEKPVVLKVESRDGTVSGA
Outline: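 P450-Glo CYP3A4 luminescent assay: compounds preincubated 10 min at room temperature with enzyme and proluciferin substrate, NADPH regeneration added, 1 h room-temperature reaction, stopped with luciferin detection reagent; luminescence read after 20 min. Ketoconazole positive control.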

[13] = molecular target: Nuclear receptor subfamily 1 group I member 2 (Rattus norvegicus) (UniProt Q9R1A7); experiment: Rat pregnane X receptor (rPXR) activation by small molecules, qHTS assay (AID 1346983); conditions: rPXR luciferase reporter cells, One-Glo luminescence, 24 h; max activation: stronger effect = higher value; note: nearly all actives have a fitted effect of over 20% in size
Chain of Nuclear receptor subfamily 1 group I member 2 (Rattus norvegicus) (Q9R1A7 whole entry, looked up): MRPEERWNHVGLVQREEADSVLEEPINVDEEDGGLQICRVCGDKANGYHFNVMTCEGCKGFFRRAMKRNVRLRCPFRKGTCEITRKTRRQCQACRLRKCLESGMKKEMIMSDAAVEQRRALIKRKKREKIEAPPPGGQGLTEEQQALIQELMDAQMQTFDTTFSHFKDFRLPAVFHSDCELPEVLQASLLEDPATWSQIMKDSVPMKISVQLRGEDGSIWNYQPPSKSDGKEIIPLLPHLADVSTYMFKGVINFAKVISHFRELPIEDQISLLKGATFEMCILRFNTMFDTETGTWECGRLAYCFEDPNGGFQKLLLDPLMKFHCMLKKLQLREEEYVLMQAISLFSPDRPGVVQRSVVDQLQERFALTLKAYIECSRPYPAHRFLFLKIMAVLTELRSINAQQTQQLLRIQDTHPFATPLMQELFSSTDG
Outline: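 Cell-based rPXR activation assay: rPXR cells, 2,000 per well, rested 5hr at 37 C, then exposed to compounds in DMSO for 24 hr at 37 C. Luciferase activity read by One-Glo luminescence after 30 min at room temperature.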

[14] = molecular target: Nuclear receptor subfamily 1 group I member 2 (Homo sapiens) (UniProt O75469); experiment: Human pregnane X receptor (PXR) activation by small molecules, qHTS assay (AID 1346985); note: nearly all actives have a fitted effect of over 40% in size
Outline: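 DPX-2 cells (HepG2 co-transfected with a PXR response element and a CYP3A4-promoter luciferase construct) were seeded at 2,000 per well, rested 5 hr at 37C, then exposed to DMSO-dissolved compounds for 24 hr. Activation was read as luciferase luminescence.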

[15] = molecular target: Cytochrome P450 2C19 (Homo sapiens) (UniProt P33261); experiment: Cytochrome P450 Family 2 Subfamily C Member 19 (CYP2C19) small molecule antagonists: luciferase reporter qHTS assay (AID 1671197); note: nearly all actives have a fitted effect of over 65% in size; note: potency is the fitted concentration of half-maximal effect
Chain of Cytochrome P450 2C19 (Homo sapiens) (P33261 whole entry, looked up): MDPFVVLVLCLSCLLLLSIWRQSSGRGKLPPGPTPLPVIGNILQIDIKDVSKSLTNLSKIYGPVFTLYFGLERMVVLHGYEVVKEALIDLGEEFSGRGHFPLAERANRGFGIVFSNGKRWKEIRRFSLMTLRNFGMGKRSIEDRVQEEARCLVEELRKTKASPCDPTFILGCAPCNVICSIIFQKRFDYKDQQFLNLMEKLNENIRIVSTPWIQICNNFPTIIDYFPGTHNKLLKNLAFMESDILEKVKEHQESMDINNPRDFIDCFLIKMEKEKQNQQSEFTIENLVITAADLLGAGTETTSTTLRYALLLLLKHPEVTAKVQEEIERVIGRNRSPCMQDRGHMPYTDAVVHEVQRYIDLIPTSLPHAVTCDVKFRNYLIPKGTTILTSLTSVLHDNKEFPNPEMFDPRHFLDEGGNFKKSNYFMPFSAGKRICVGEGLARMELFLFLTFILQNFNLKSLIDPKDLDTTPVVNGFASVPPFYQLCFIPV
Outline: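 P450-Glo CYP2C19 system: enzyme-substrate mix with compound 10 min at room temperature, then NADPH regeneration solution, 1 h at 37C. Proluciferin-to-luciferin conversion detected by luminescence after 20 min with detection reagent; ketoconazole as positive control.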

SMILES	outcome [1]	Potency [2]	Potency [3]	Potency [4]	Potency [5]	Potency [6]	Potency [7]	Potency [8]	Potency [9]	Potency [10]	Potency [11]	Potency [12]	max activation [13] [%]	Potency [14]	Potency [15]
C/C(=C\C(C)CC(C)CC(C)C)C1CC(=O)OC1=O (stereo not given)	inactive	inactive	inactive	inactive	inactive	inactive	inactive	35.6 µM (active)	56.4 µM (active)	inactive	inactive	inactive			
Cc1c(-c2cccnc2)c2ccccc2n1CCCCC(=O)O	inactive	inactive	inactive	inactive	inactive	inactive	inactive	inactive	31.7 µM (active)	31.7 µM (active)	inactive	5.03 µM (active)			
Cc1c(Nc2ncccc2C(=O)O)cccc1C(F)(F)F	inactive	inactive	inactive	inactive	inactive	inactive		inactive			inactive		-1.47	inactive	inactive
O=C(O)CNc1ccccc1	inactive	inactive	inactive	inactive	inactive	inactive	inactive	inactive			inactive	inactive			inactive
CCN(CCCCOC(=O)c1ccc(OC)c(OC)c1)C(C)Cc1ccc(OC)cc1 (stereo not given)	inactive	inactive	inactive	inactive	inactive		inactive		inactive	inactive	3.38 µM (active)		3.44	inactive	
Cc1ccc2ccccc2c1[N+](=O)[O-]	inactive	inactive	inactive	inactive	inactive	inactive		inactive	inactive	2.52 µM (active)					79.6 µM (active)
CCC[Si](OC)(OC)OC	inactive	inactive	inactive	inactive	inactive	inactive	inactive	inactive			inactive	inactive			71 µM (active)
CC(C)=CCCC(C)C=O (stereo not given)	inactive	inactive	inactive	inactive	inactive	inactive	inactive	inactive		inactive		35.6 µM (active)			
O=C(O)c1cccnc1Nc1cccc(C(F)(F)F)c1	inactive	inactive	inactive	inactive	inactive	inactive	13.3 µM (active)	inactive			inactive	inactive			inactive
SCCOCCOCCS	inactive	inactive	inactive	inactive	inactive		4.86 µM (active)	inactive	35.6 µM (active)	22.4 µM (active)	inactive				10 µM (active)
